Screens: PubChem BioAssay, several laboratories
SRC2 inh = inhibition of GAL4-SRC2 driven luciferase reporter, primary screen, SRC2 inhibitor project, cell-based, luminescence. Nuclear receptor coactivator 2 (Homo sapiens), Q15596. HEK293 GAL4-SRC2 luciferase reporter. inhibition, % at 9 µM. 370,000 compounds, 0.17% hits. AID 651957, 2012;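 active = inhibition above the mean inhibition of all tested compounds plus 3 SD, set per campaign, cut at about 52% in these data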
EBV LMP1 NFkB = EBV LMP1-driven NF-kappaB luciferase reporter inhibitors, primary screen, cell-based, luminescence, single point. LMP1-induced NF-kappaB luciferase reporter cells. inhibition, % at 12.5 µM. 350,000 compounds, 0.69% hits; in the data active = inhibition above about 41%
LRH-1 inv ag = LRH-1 (NR5A2) inverse agonists, primary screen, cell-based, luminescence, HEK293T, StAR-luciferase reporter; inhibition, % at 3.6 µM; 360,000 compounds, 0.13% hits; Nuclear receptor subfamily 5 group A member 2 (Homo sapiens), O00482; LRH-1 transfected, 24 h;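 active = inhibition above the mean inhibition of all tested compounds plus 3 SD, cut at about 73% in these data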
Target sequence (O00482 whole entry, looked up): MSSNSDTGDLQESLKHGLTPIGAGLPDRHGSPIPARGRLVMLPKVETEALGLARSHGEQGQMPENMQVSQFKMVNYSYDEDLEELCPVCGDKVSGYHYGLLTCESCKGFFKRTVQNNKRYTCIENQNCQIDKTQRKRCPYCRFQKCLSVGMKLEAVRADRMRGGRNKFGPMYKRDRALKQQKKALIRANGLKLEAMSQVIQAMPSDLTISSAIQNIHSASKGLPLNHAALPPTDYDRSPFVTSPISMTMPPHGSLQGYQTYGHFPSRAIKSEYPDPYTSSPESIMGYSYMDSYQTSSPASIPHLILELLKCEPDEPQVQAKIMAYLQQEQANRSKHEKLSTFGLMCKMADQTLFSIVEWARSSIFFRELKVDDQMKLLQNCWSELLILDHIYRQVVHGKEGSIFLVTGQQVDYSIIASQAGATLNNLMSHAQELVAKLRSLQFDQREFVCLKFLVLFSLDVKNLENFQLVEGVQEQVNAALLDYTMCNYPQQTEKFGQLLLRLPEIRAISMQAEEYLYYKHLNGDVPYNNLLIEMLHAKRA
NCOA3 inh = SRC3 coactivator transcriptional activity inhibitors, primary screen, cell-based, luminescence | Nuclear receptor coactivator 3 (Homo sapiens), Q9Y6Q9 | HEK293 GAL4-SRC3 luciferase reporter | inhibition, % at 3.6 µM | 360,000 compounds, 0.17% hits | AID 588352, 2011;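 active = inhibition above a per-campaign cutoff, the mean of all compounds plus 3 SD, cut at about 60% in these data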;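 also: higher means less SRC3-driven luciferase light from the GAL4 reporter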
SRC1 inh = SRC1 coactivator transcriptional activity inhibitors, primary screen, cell-based, luminescence; HEK293 GAL4-SRC1 luciferase reporter; inhibition, % at 3.6 µM; 360,000 compounds, 0.12% hits;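 active = inhibition above the campaign mean plus 3 SD, with each screening campaign given its own cutoff, cut at about 60% in these data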
Hits are given with their value. Compounds with a hit are over-represented: about 0.78% of the library has one in this group of screens.

For C/C(=N\Nc1ccc(C(F)(F)F)cc1[N+](=O)[O-])C(C)C the results were SRC2 inh inactive, EBV LMP1 NFkB 66, LRH-1 inv ag inactive, NCOA3 inh inactive and SRC1 inh inactive.
COc1ccc(CNCC#Cc2ccc(C)cc2)c(OC)c1 was read as SRC2 inh inactive.
Screening Cc1cccc(C)c1-n1nnnc1C1(C)Cn2nccc2C(=O)N1Cc1ccc(F)cc1 (configuration not stated) returned SRC2 inh inactive.
For O=C(CCc1ccccc1)N[C@H]1[C@H](OC(=O)c2ccc3ccccc3n2)CCC[C@@]12C(=O)N(Cc1ccccc1)c1ccccc12 the results were SRC2 inh inactive.
Screening Cc1ccc(N2C(=O)c3ccccc3C2Nc2cccnc2)nc1 (configuration not stated) returned SRC2 inh inactive, EBV LMP1 NFkB 81, LRH-1 inv ag inactive, NCOA3 inh inactive and SRC1 inh inactive.
Screening CC(=NNC(=O)CSc1nnc(-c2ccccc2)n1-c1ccccc1)c1cccc([N+](=O)[O-])c1 returned SRC2 inh inactive.
For CCc1ccccc1NC(=O)Cn1cccc1C1=NC(c2ccccc2)CO1 (configuration not stated) the results were SRC2 inh inactive, EBV LMP1 NFkB inactive, LRH-1 inv ag inactive, NCOA3 inh inactive and SRC1 inh inactive.
For COC(=O)C1=C(C)N(Cc2cccc(C(F)(F)F)c2)C(=NCC2CC2)NC1c1ccccc1 (configuration not stated) the results were SRC2 inh inactive.
Screening CCCCOc1ccc2c(c1)/C(=C(\C(Cl)=C(Cl)Cl)[N+](=O)[O-])N2 returned SRC2 inh inactive, EBV LMP1 NFkB 44, LRH-1 inv ag inactive, NCOA3 inh inactive and SRC1 inh inactive.
`O=C1C=C[C@H]2CC[C@@H](O)[C@@H]1[C@@H]2Sc1ccccc1` gave SRC2 inh inactive.
Screening COc1ccc(NC(=O)C[C@H]2C(=O)N(CCc3ccccc3)C[C@@H]2c2ccc(OC)cc2)cc1 returned SRC2 inh inactive, EBV LMP1 NFkB 44, LRH-1 inv ag inactive, NCOA3 inh inactive and SRC1 inh inactive.
Screening O=C(O)CN1C(=O)/C(=C\c2ccccc2OCc2ccc(Cl)cc2Cl)SC1=S returned SRC2 inh inactive, EBV LMP1 NFkB 44, LRH-1 inv ag inactive, NCOA3 inh inactive and SRC1 inh inactive.
CCN1CCN(Cc2ccc(NC(=O)c3cc(NC(=O)c4nccnc4N)cc(OC)c3)cc2C(F)(F)F)CC1 was read as SRC2 inh inactive, EBV LMP1 NFkB inactive, LRH-1 inv ag inactive, NCOA3 inh inactive and SRC1 inh inactive.
`COc1ccc(S(=O)(=O)N2CCOCC2)cc1NC(=O)COC(=O)C1CCC1` gave SRC2 inh inactive, EBV LMP1 NFkB inactive, LRH-1 inv ag inactive, NCOA3 inh inactive and SRC1 inh inactive.
Screening CCOc1ccc(C(=O)NC(=S)N(Cc2ccccc2)Cc2ccccc2)cc1 returned SRC2 inh inactive, EBV LMP1 NFkB 50, LRH-1 inv ag inactive, NCOA3 inh inactive and SRC1 inh inactive.
Cc1ccc(NC(=O)N2CCc3ccccc32)cc1 was read as SRC2 inh inactive, EBV LMP1 NFkB inactive, LRH-1 inv ag inactive, NCOA3 inh inactive and SRC1 inh inactive.
CCOc1ccc2c(c1)/C(=C(\C(Cl)=C(Cl)Cl)[N+](=O)[O-])N2 was read as SRC2 inh inactive, EBV LMP1 NFkB inactive, LRH-1 inv ag inactive, NCOA3 inh inactive and SRC1 inh inactive.
O=C1CN(S(=O)(=O)c2cc(Br)ccc2Br)CCN1 was read as SRC2 inh inactive, EBV LMP1 NFkB inactive, LRH-1 inv ag inactive, NCOA3 inh inactive and SRC1 inh inactive.
O=C(Nc1ccc([N+](=O)[O-])cc1)c1cncc(Br)c1 was read as SRC2 inh inactive, EBV LMP1 NFkB 42.9, LRH-1 inv ag inactive, NCOA3 inh inactive and SRC1 inh inactive.
COc1cc(/C=N/NC(=O)c2cccc(S(=O)(=O)N3CCOCC3)c2)cc(OC)c1O was read as SRC2 inh inactive, EBV LMP1 NFkB 65, LRH-1 inv ag inactive, NCOA3 inh inactive and SRC1 inh inactive.
For CC(=O)Nc1cccc(-c2cc(NC(C)=O)c3ncc(-c4ccc(F)cc4)n3c2)c1 the results were SRC2 inh 54.1, LRH-1 inv ag inactive, NCOA3 inh inactive and SRC1 inh inactive.
CC1(C)N=C(N)N=C(N)N1c1ccc(CCCCc2ccccc2)cc1 was read as SRC2 inh inactive, EBV LMP1 NFkB 54.2, LRH-1 inv ag 80.1, NCOA3 inh inactive and SRC1 inh inactive.
For C=C(C)CSc1nnc(-c2cc(-c3ccccc3)n[nH]2)n1N the results were SRC2 inh inactive.
Screening CCN1CCN(Cc2ccc(NC(=O)c3ccc(C)c(NC(=O)c4nccn4C)c3)cc2C(F)(F)F)CC1 returned SRC2 inh inactive, EBV LMP1 NFkB 47, LRH-1 inv ag inactive, NCOA3 inh inactive and SRC1 inh inactive.
`O=C(C1CCCN(S(=O)(=O)c2cccs2)C1)N1CCN(Cc2ccccc2)CC1` (configuration not stated) gave SRC2 inh inactive.
Screening NC(=O)c1ncn([C@@H]2O[C@H](CO)[C@@H](O)[C@H]2O)n1 returned SRC2 inh inactive, EBV LMP1 NFkB 63, LRH-1 inv ag inactive, NCOA3 inh inactive and SRC1 inh inactive.
Screening CCOC(=O)CC[C@@]1(C(=O)OCC)C[C@@H](CC(=O)NCc2cccc3ccccc23)C(=O)N2CCCC=C21 returned SRC2 inh inactive.
For CCc1ccc(CCNC(=O)OC2CCC23CCC(c2ccccc2)CC3)cc1 (configuration not stated) the results were SRC2 inh inactive.
`O=S(=O)(c1cccs1)N1CCC(c2cn3ccccc3n2)CC1` gave SRC2 inh inactive.
Screening CCc1nnc(N/N=C/c2cc(Br)c(O)cc2O)n1N returned SRC2 inh inactive, EBV LMP1 NFkB inactive, LRH-1 inv ag inactive, NCOA3 inh inactive and SRC1 inh inactive.
`Nc1nc(=S)c2ncn(C3OC(CO)C(O)C3O)c2[nH]1` (configuration not stated) gave SRC2 inh inactive, EBV LMP1 NFkB inactive, LRH-1 inv ag inactive, NCOA3 inh inactive and SRC1 inh inactive.
Screening CCOc1ccccc1OCCCC(=O)N1CCN(S(=O)(=O)c2ccc(Cl)cc2)CC1 returned SRC2 inh inactive, EBV LMP1 NFkB 70, LRH-1 inv ag inactive, NCOA3 inh inactive and SRC1 inh inactive.
For Nc1ncn([C@@H]2O[C@H](CO)[C@@H](O)[C@H]2O)c(=O)n1 the results were SRC2 inh inactive, EBV LMP1 NFkB inactive, LRH-1 inv ag 75, NCOA3 inh 79 and SRC1 inh 65.
`C=C1C(=O)C=C2CN(C(=O)c3ccccc3)[C@@](Cc3ccc(F)cc3)(C(=O)OC)[C@@H]12` gave EBV LMP1 NFkB 94, LRH-1 inv ag inactive, NCOA3 inh inactive and SRC1 inh inactive.
